High-throughput results: PubChem BioAssay, Milwaukee Institute for Drug Discovery
Rows were chosen to be rich in hits. Some 6.8% of all compounds tested hit in one or more screens of this group.
HCV NS3h FP – blocks HCV NS3 helicase binding to DNA. AID 687043. NS3h Cy5-dT15 DNA binding, fluorescence polarization. actives 1.6% (n = 16,000). inhibition, % at 100 µM;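 active = inhibition above the average over every tested compound plus 3 SD, cut at about 40% in these data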
Cy5 interf NS3h – Cy5 fluorescence interference, HCV helicase counter-screen; Cy5-dT15 DNA with NS3h; actives lie on both sides; signal over control mean, under 1 quenches; fluorescence interference ratio at 100 µM; actives 6% (n = 16,000); AID 720488;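 active = compound fluorescence over control fluorescence at most 0.8, a quencher, or at least a set upper limit, an enhancer; inactive = ratio between 0.8 and the set upper limit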
Starred values were filed as active, the others as inactive.

SMILES	HCV NS3h FP	Cy5 interf NS3h
CC(C)COc1ccc(C(=O)Nc2ccc(Cl)cc2Cl)cc1	-5	0.99
COc1cc(C=Nc2ccc(S(N)(=O)=O)cc2)ccc1O	5	1.1
CCOc1cccc(C(=O)Nc2ccc(NC(=O)c3ccco3)c(OC)c2)c1	4	0.92
COc1ccccc1CN1CCN(S(C)(=O)=O)CC1	5	0.77*
O=C1NN(c2ccccc2)C(=O)/C1=C/c1cccc(OCc2ccc(F)cc2)c1	-6	0.81
CC(=O)Nc1cc(-c2ccc(Cl)cc2)[nH]n1	7	0.67*
COC(=O)C1=C(C)N(c2ccc(C)cc2)/C(=C\c2ccc(OCC(N)=O)cc2)C1=O	-3	0.99
Cc1ccc(-c2nc3ccccn3c2NC(=O)c2ccc(Cl)cc2)cc1	13	0.9
COc1ccc(NC(=O)/C(=C/c2ccccc2Cl)NC(=O)c2ccc(C)cc2)cc1	-1	1.2
CCOC(=O)C1=C(O)/C(=C/c2ccc(Cl)cc2)SC1=Nc1ccc(C)cc1	-1	0.81
O=C1OC(c2ccccc2F)=N/C1=C\c1ccc(Br)cc1	4	1.1
Cc1ccccc1/C=C1/SC(=Nc2ccc(F)cc2)NC1=O	3	1
Nc1nc2c(s1)-c1ccccc1CC2	29	1.2*
COc1ccc(N(CC(=O)Nc2cc(OC)ccc2OC)S(=O)(=O)c2ccc(OC)c(OC)c2)cc1	11	1.1
COC(=O)c1c(C)oc2ccc(OCc3c(F)c(F)c(F)c(F)c3F)cc12	9	0.91
Cc1nc(Nc2nc(O)cc(=O)[nH]2)nc2c(C)cccc12	-4	0.64*
CS(=O)(=O)N1CCN(CCCc2ccccc2)CC1	-5	1
O=C1c2[nH]nc(-c3ccccc3)c2C(c2ccccc2F)N1c1ccccc1 (stereo unspecified)	14	0.98
CSc1ccc(/C=C/C(=O)c2ccc(NC(=O)c3cccs3)cc2)cc1	21	0.71*
Cc1c(NS(=O)(=O)c2cc(Cl)ccc2Cl)c(=O)n(-c2ccccc2)n1C	-3	1.1
Cn1c(/C=C/c2ccco2)nc2ccccc21	4	0.97
O=C(Nc1ccc2nn(-c3ccccc3)nc2c1)c1ccc(Cl)c([N+](=O)[O-])c1	-8	0.44*
O=C(/C(=C\c1cccc([N+](=O)[O-])c1)c1nc2ccccc2s1)c1ccccc1	4	0.95
Cc1ccccc1C(=O)Nc1cccc(Cl)c1	5	0.96
CN1CCN(/N=C2/C(=O)Nc3ccccc32)CC1	12	0.97
SMILES	HCV NS3h FP	Cy5 interf NS3h
NC1=C(Cl)C(=O)c2c(cccc2[N+](=O)[O-])C1=O	-14	0.85
O=C1NC(=S)N/C1=C\c1ccccc1OCc1ccc([N+](=O)[O-])cc1	-5	0.67*
COc1cc(C(=O)O)c(-n2c(C)ccc2C)cc1OC	29	1.4*
N/C(=N/OC(=O)c1ccc(I)cc1)c1ccc([N+](=O)[O-])cc1	3	0.95
CC1=C(C)CC2C(=O)N(c3cccc(C)c3)C(=O)C2C1 (stereo unspecified)	4	1
Cc1ccc(C(=O)Nc2c(C(=O)Nc3ccccc3)cnn2-c2ccccc2)cc1	12	0.93
CCN1C(=O)C(=Cc2ccc(-c3cccc(C(=O)O)c3)o2)C(=O)N(CC)C1=S	54*	1.2*
CCCc1cc(=O)n2[nH]c(-c3ccc(C)cc3)cc2n1	30	1.2*
O=C1NN(c2ccccc2)C(=O)/C1=C/c1cccn1-c1ccc([N+](=O)[O-])cc1	30	0.61*
Nc1ccc[n+](CC(=O)c2ccccc2)c1	-14	0.75*
Cc1ccc(Cl)cc1NC(=O)C1CC(=O)N(c2ccc(F)cc2)C1 (stereo unspecified)	-16	1.1
CCC1CCCCN1C(=O)c1cnn2c(C(F)(F)F)cc(-c3ccc(C)cc3)nc12 (stereo unspecified)	17	1.1
O=C(O)CC(C(=O)O)c1c[nH]c2ccccc12 (stereo unspecified)	-5	1.1
Cc1ccc(N2C(=O)c3ccc(C(=O)Nc4ccc(O)cc4)cc3C2=O)cc1C	-6	1
COc1ccc(NC(=O)c2c(NC(=O)C(Cl)(Cl)Cl)sc3c2CCC3)cc1	27	0.6*
O=C(Nc1ccc(F)cc1)c1cc2ccccc2oc1=O	4	1.1
Cc1cccc(-c2nc3cc(NC(=O)c4ccc(Br)o4)ccc3o2)c1	0	1
COc1ccc(Cl)cc1NC(=O)CN1C(=O)c2ccccc2C1=O	8	1
COCP(=O)(c1ccccc1)c1ccccc1	-9	0.91
COC(C)(C)c1cc(-c2cccc3ccccc23)nc(N)n1	17	1
CC(=O)NC(NC(=S)Nc1cccc(Cl)c1)C(Cl)(Cl)Cl (stereo unspecified)	19	1.2*
C=CCc1c(C)nc2cc(-c3ccc(C)cc3)[nH]n2c1=O	62*	1.2*
CCOc1ccc(C(=O)Nc2cc(-c3nc4ccccc4s3)ccc2C)cc1Cl	-5	0.99
CCOc1ccc(/C=C2\N=C(c3ccccc3F)OC2=O)cc1	53*	1
O=C(O)c1cccc(-c2ccc(/C=C3\SC(=O)N(c4ccc(Cl)cc4)C3=O)o2)c1	19	0.76*
SMILES	HCV NS3h FP	Cy5 interf NS3h
CC(C)CNC(=O)c1cccc(NC(=O)c2ccc(F)cc2)c1	20	1
C=CCOc1ccc(/C=C/C(=O)c2ccc(Br)cc2)cc1	10	0.99
CCOc1cccc(C(=O)Nc2nnc(C)s2)c1	19	1
O=C(c1cccc(Br)c1)N1CCN(c2ccc(F)cc2)CC1	12	0.94
Cc1cn(S(=O)(=O)c2cc([N+](=O)[O-])ccc2C)cn1	2	1
O=C(c1cc2nc(-c3cccs3)cc(C(F)(F)F)n2n1)N1CCc2ccccc2C1	13	0.96
COc1cc(CN2CCN(Cc3cccc(Cl)c3)CC2)c([N+](=O)[O-])cc1OC	-5	1
O=C(Nc1ccc2nn(-c3ccc(F)cc3)nc2c1)c1ccncc1	-14	1
CN(C)CCn1c2ccccc2c2nc3ccc([N+](=O)[O-])cc3cc21	-13	0.74*
Cc1ccc(NC(=O)C(=O)NCCN2CCN(S(C)(=O)=O)CC2)cc1	9	0.96
O=C(CC1S/C(=N/N=C\c2cccc(O)c2)NC1=O)Nc1ccc(Cl)c(Cl)c1 (stereo unspecified)	-3	1
COCCCNC(=O)CN(c1cccc([N+](=O)[O-])c1)S(=O)(=O)c1ccccc1	14	0.73*
CCCCOc1ccc(C(=O)O/N=C(\c2ccncc2)c2ccc([N+](=O)[O-])cc2)cc1	10	0.75*
CCCOc1ccc(C(=O)Nc2ccccc2C(=O)OC)cc1	13	0.7*
Cc1ccc(C2CC(C(F)(F)F)n3nc(C(=O)N4CCN(c5ccc(F)cc5)CC4)c(Cl)c3N2)cc1 (stereo unspecified)	10	0.49*
Cc1ccc(OCCSc2nc(C)cc(=O)[nH]2)c(C(C)C)c1	2	1
Cc1nc(N=C(N)NC(=O)c2ccccc2N)nc2ccccc12	17	1.2*
O=C(Nc1ccccc1C(=O)N1CCOCC1)c1ccc([N+](=O)[O-])cc1	0	0.96
NC1=NC(=O)/C(=C\c2ccc(-c3ccc([N+](=O)[O-])cc3)o2)S1	-2	1.2*
O=C1NC(=S)N/C1=C/c1ccc(OCc2ccccc2)c(Br)c1	-4	0.98
Cc1cccc(-c2nnc(NC(=O)Nc3ccccc3)s2)c1	9	0.98
O=C(Nc1ccc(Cl)cc1)Nc1nnc(Cc2ccc(Cl)cc2)s1	-2	1.1
COc1ccc(S(=O)(=O)N2CCN(C(=O)c3cccc(F)c3)CC2)cc1	3	1
CCc1cc(=O)oc2cc(C)cc(OCC(=O)c3ccccc3)c12	-4	1.3*
O=C(c1cnn2c1NC(c1ccc(Br)cc1)CC2C(F)(F)F)N1CCOCC1 (stereo unspecified)	4	1
